Assay outcomes: PubChem, The Scripps Research Institute Molecular Screening Center
An excerpt weighted towards active compounds, which were near 3.5% of everything screened.
GPR151 ag = activates the human receptor GPR151; PathHunter beta-arrestin GPR151 cells, luminescence; activation, % at 11.2 µM; 650,000 compounds, 1% hits; in the data active means activation above about 4.9%;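 further: 0% = median of compound wells and 100% = cells with positive control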
Target sequence (Q8TDV0 whole entry, looked up): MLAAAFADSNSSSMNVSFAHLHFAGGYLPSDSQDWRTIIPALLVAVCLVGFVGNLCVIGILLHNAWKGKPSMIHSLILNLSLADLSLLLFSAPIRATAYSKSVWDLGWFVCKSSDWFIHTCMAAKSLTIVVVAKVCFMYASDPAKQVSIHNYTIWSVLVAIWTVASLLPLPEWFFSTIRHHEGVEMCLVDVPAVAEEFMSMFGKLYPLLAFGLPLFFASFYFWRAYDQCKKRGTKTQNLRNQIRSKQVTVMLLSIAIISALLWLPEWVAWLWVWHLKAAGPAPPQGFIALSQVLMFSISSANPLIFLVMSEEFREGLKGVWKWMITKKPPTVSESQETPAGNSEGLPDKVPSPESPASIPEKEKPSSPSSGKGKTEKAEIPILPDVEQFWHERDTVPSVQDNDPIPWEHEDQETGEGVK
FBW7 activator = activators of human E3 ligase FBW7; AID 1259310; AlphaScreen FBW7–phospho-cyclin E peptide binding, activator screen; Q969H0; normalized activity (activation), % at 26.1 µM; 650,000 compounds, 0.13% hits; in the data active means normalized activity above about 1.9%;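 further: purified mutant Fbw7 with reduced substrate affinity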
TEAD-YAP inh = TEAD-YAP interaction inhibition. HEK-TIYL cells, TEAD-Gal4/YAP UAS-luciferase luminescence. inhibition, % at 9.12 µM. 640,000 compounds, 1.4% hits. AID 1259422; in the data active means inhibition above about 32%;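 further: 0% = median of test compound wells and 100% = reference inhibitor wells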
MITF inh = blocks human microphthalmia-associated transcription factor | O75030 | AlphaScreen MITF homodimerization, bead proximity signal | 650,000 compounds, 0.91% hits | inhibition, % at 2.6 µM | AID 1259374; in the data active means inhibition above about 50%;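 further: 0% = vehicle wells with protein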
GPR151 conf act = human GPR151 activation, confirmation screen; shares compounds with GPR151 ag; GPR151 PathHunter beta-arrestin cells, luminescence, 90 min; % of EA-reagent control over plate median; activation, % at 11.2 µM; 6,700 tested, under 10 active;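 active means mean percent activation across replicates above the confirmation screen cutoff of 4.91%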
GPR119 counter = counter-screen for GPR151 activators: effect on human GPR119; GPR119 PathHunter beta-arrestin cells, luminescence, 90 min; 0 = compound-well median, 100 = enzyme-acceptor control; AID 1508611; shares compounds with GPR151 ag; 6,700 compounds, 0.3% hits; activation, % at 11.2 µM;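 active means mean percent activation in the counterscreen above 29.09%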;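 further: counterscreen on off-target GPR119 to flag nonselective hits from the GPR151 activator screen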
* hit, by the source's call; / = no result shown; ! = not active in a repeat.

SMILES | GPR151 ag | FBW7 activator | TEAD-YAP inh | MITF inh | GPR151 conf act | GPR119 counter
COC(=O)c1sccc1NC(=S)Nc1ccc(OC)c(OC)c1 | 6.0* | 0 | -2 | -19 | 0 | 4
NC(=O)c1ncsc1Nc1ccnc(Nc2ccc(N3CCOCC3)cc2)c1 | 3 | 0 | 21 | 20 | / | /
COC(=O)CN1C(=O)S/C(=C/c2ccc(OCC(=O)O)c(Br)c2)C1=O | 6.9* | 0 | 1 | 10 | 0 | -12
COc1cc(Nc2ncc(C)c(NCc3cccnc3)n2)cc(OC)c1OC | 2 | 0 | -13 | 20 | / | /
Clc1ccc2nc(-c3ccc(Br)cc3)cn2c1 | 0 | 0 | -78 | -13 | / | /
Cc1c(C(=O)Nc2ccc(NC(=O)c3ccco3)c(Cl)c2)cccc1[N+](=O)[O-] | 7.3* | 0 | 6 | 14 | 1 | 13
CCOc1ccccc1Nc1nnc(SCc2cc(C(C)=O)ccc2OC)s1 | 0 | 0 | -3 | -7 | / | /
CC(=O)c1ccc(N2CCN(C(=O)Nc3cccc(F)c3)CC2)cc1 | 11* | 0 | -10 | -12 | 0 | -3
CC(CC(=O)Nc1ccc(F)cc1Cl)S(=O)(=O)c1ccc2c(c1)OCC(=O)N2 (centres undefined) | 7.7* | 0 | 1 | 11 | 0 | -9
CN(C)C1NC(=O)c2cc(-c3ccccc3)sc2N1 (centres undefined) | 7.0* | 0 | -9 | -10 | -1 | 0
O=C(Nc1ccccc1F)c1c(O)c2cccc3c2n(c1=O)CC3 | 1 | 0 | -13 | -7 | / | /
O=C(NCCCC1CCCC1)c1cc(COc2cccc3cnccc23)on1 | 5.2* | 0 | 12 | -3 | 0 | -11
O=c1[nH]c2ccccc2c(=O)n1CCCN1CCOCC1 | -1 | 0 | -1 | 11 | / | /
C/C(=N\O)c1ccc2c(c1)c1cc(/C(C)=N/O)ccc1n2C(C)C | 2 | 0 | 5 | 4 | / | /
COc1ccccc1-c1cc(NC(=NCc2ccco2)SC)n[nH]1 | 6.4* | 0 | 50* | 9 | 1 | 1
COc1ccc(C2CC(C(F)(F)F)n3nc(C(=O)Nc4cccc(O)c4)cc3N2)cc1 (centres undefined) | 5.8* | 0 | 2 | 14 | 0 | 12
Cc1ccc(Cn2ncc3c(NCCCN4CCOCC4)ncnc32)cc1 | 0 | 0 | -1 | -11 | / | /
Nc1ncc(-c2ccccc2)nc1N1CCC(C(=O)O)CC1 | 0 | 0 | -22 | -7 | / | /
O=C(/C=C/c1cccs1)n1cnc2ccccc21 | 1 | 1 | 2 | 14 | / | /
CC(=O)c1cccc(-c2nc(NCCN(C(C)C)C(C)C)c3ncn(-c4ccccc4)c3n2)c1 | 0 | 0 | 15 | -1 | / | /
CCOC(=O)CC1=C(C(=O)OCC)C(c2ccccc2)C(C#N)=C(N)O1 (centres undefined) | 0 | 0 | -1 | 3 | / | /
CN(C1=C(NCCO)C(=O)c2ccccc2C1=O)c1ccccc1 | 0 | 0 | 3 | 24 | / | /
CC(C)COCC(O)CCC(=O)NNC(=S)Nc1ccccc1 (centres undefined) | 6.5* | 0 | -5 | 2 | 1 | 14
Cc1cccc(OCc2nnc(SCC(=O)Nc3nnc(C)s3)n2C)c1 | -1 | 0 | 7 | 22 | / | /
COCCCNc1nc2nonc2nc1N1CCN(C2CCCC2)CC1 | 5.7* | 0 | 2 | -1 | 1 | 11
SMILES | GPR151 ag | FBW7 activator | TEAD-YAP inh | MITF inh | GPR151 conf act | GPR119 counter
COCC(=O)N1CCC(Oc2ccc(C(=O)NCCc3ccccc3)cc2)CC1 | 1 | 0 | 28 | -5 | / | /
C=CCSc1nnc(Cn2cnc3ccccc32)n1C | 0 | 0 | 0 | -5 | / | /
CC1CCN(c2ccc(C(=O)N3CCOCC3)cc2[N+](=O)[O-])CC1 | 5.2* | 0 | -14 | -5 | -1 | -18
COc1ccc(C2CC(c3c(-c4ccccc4)c4cc(Br)ccc4[nH]c3=O)=NO2)cc1 (centres undefined) | 8.4* | 0 | 1 | -11 | 0 | -7
Oc1[nH]c2ccccc2c1C=Nc1ccc2[nH]ncc2c1 | -1 | 0 | -58 | 1 | / | /
O=C(CCNS(=O)(=O)c1ccc2[nH]c(=O)ccc2c1)NCc1ccccc1 | 8.2* | 0 | -6 | 4 | 0 | 3
Oc1cccc(C=Nc2ccc(I)cc2)c1O | 1 | 0 | -4 | -2 | / | /
CCCNCc1c(C(=O)O)n(Cc2cc(C)ccc2C)c2ccccc12 | -1 | 1 | 15 | 2 | / | /
CCn1c(SCC(=O)Nc2cc(C)[nH]n2)nc2ccsc2c1=O | -1 | 1 | 5 | 7 | / | /
CC(C)c1cc(C(=O)NNC(=O)Nc2ccc([N+](=O)[O-])cc2)c(O)c(C(C)C)c1 | 0 | 0 | 16 | -14 | / | /
COc1ccc(-c2nnc(SCC#N)n2-c2ccccc2)cc1 | 0 | 0 | -11 | -3 | / | /
COc1cccc(CNC(=O)c2cc(-c3ccncc3)nc3ccccc23)c1 | -1 | 0 | 6 | 6 | / | /
O=C(COc1ccccc1Cl)Nc1ncc(Cc2cccc(C(F)(F)F)c2)s1 | 0 | 0 | 1 | -3 | / | /
O=C1CCCCC1Oc1cc(O)c2c(=O)cc(-c3ccccc3)oc2c1 (centres undefined) | 7.0* | 0 | -7 | 5 | 1 | 22
COc1ccc(-c2cc3ccc(O)cc3oc2=O)cc1OC | -13 | 1 | -7 | 9 | / | /
C/C(=N/O)c1ccc(NC2=C(N3CCCC3)C(=O)c3ccccc3C2=O)cc1 | 5.9* | -1 | 9 | -2 | 0 | 4
Cc1cccc2c1NC(=O)/C2=C\C(=O)c1cccs1 | 6.6* | 0 | 7 | -1 | 0 | 1
O=S(=O)(c1cccc2cnccc12)N1CCCNCC1 | 9.3*! | 0 | 14 | 0 | 1 | -2
CCCCCCCCCCCCC/C=C/[C@@H](O)[C@H](COP(=O)(O)O)NC(=O)CCCCCCC | 5.2* | / | / | -7 | 0 | -11
COc1cc(C2Nc3ccccc3NC3=C2C(=O)CC(c2ccccc2Cl)C3)cc(OC)c1OC (centres undefined) | 5.6* | 0 | -1 | 16 | 0 | -3
CC(C)c1csc(CN2CCCC(CNC(=O)c3cccs3)C2)n1 (centres undefined) | 6.1* | 0 | 24 | 6 | 1 | -7
Cc1ccc(-c2cc(C(F)(F)F)n3nc(C(=O)NN4CCOCC4)cc3n2)cc1C | 5.3* | 0 | 3 | 13 | 0 | 9
CC(=NC1CC(C)(C)NC(C)(C)C1)c1c(C)[nH]n(-c2ccc([N+](=O)[O-])cc2)c1=O | 6.3* | 0 | 9 | 0 | -1 | -7
CC(=O)c1cc2c(cc1NS(=O)(=O)c1ccccc1)OCO2 | -1 | 0 | -3 | 5 | / | /
CC(C)n1c(-c2ccc(N3CCOCC3)nc2)nc2c(NCCCN3CCCC3=O)ncnc21 | 1 | 0 | -7 | 11 | / | /
COc1ccc(CN2CCN(C(=O)c3cccs3)CC2)cc1OC | -2 | 0 | 1 | 37 | / | /
